The supplement of paper PMC10849652
About 8,800 targets were measured; listed, in parts, are those with a hit and a random draw of the rest. About 0.5% of all pairs of compound and target were hits.

Experiments:
Experiment in all cases: log2 fold change, soluble protein after heating vs DMSO (PISA); higher = thermal stabilisation; K562 lysate, 10 uM; active = over 0.2 and 3.5 SD of the protein, either way, in both replicates (recomputed)
[1] = compound: Cc1cn(-c2cc(NC(=O)c3ccc(C)c(Nc4nccc(-c5cccnc5)n4)c3)cc(C(F)(F)F)c2)cn1 [nilotinib]
How it was run: (§1)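 Values give the log-two fold change in thermal stability against solvent controls, from duplicates. Crude K562 extract at 1 mg/mL protein, made by dounce homogenisation in PBS pH 7.4 with 1 mM MgCl2, was treated with 10 μM compound for 30 min. After 3 min heating across 48°C-58°C, aliquots were pooled, adjusted to 0.5% NP-40 at 4°C and centrifuged at 21,000xg for 90 min. The supernatant was measured by TMTpro 16plex LC-MS/MS with channel sums equalised.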

[2] = compound: Cc1nc(Nc2n[nH]c3c2CN(C(=O)N[C@H](CN(C)C)c2ccccc2)C3(C)C)c2sccc2n1
How it was run: as §1

[3] = compound: Cc1nc(Nc2ncc(C(=O)Nc3c(C)cccc3Cl)s2)cc(N2CCN(CCO)CC2)n1 [dasatinib]
How it was run: as §1

[4] = compound: Cc1ncc(-c2ccnc(Nc3ccc(S(C)(=O)=O)cc3)n2)n1C(C)C
How it was run: as §1

[5] = compound: Cn1cc(-c2ccc3c(c2)CCN3C(=O)Cc2cccc(C(F)(F)F)c2)c2c(N)ncnc21
How it was run: as §1

[6] = compound: Cn1cc(CNCC2CCN(c3ncc(C(=O)NO)cn3)CC2)c2ccccc21 [quisinostat]
How it was run: as §1

[7] = compound: Cn1cncc1[C@@](N)(c1ccc(Cl)cc1)c1ccc2c(c1)c(-c1cccc(Cl)c1)cc(=O)n2C [tipifarnib]
How it was run: as §1

[8] = compound: NC(=O)Nc1cc(-c2cccc(F)c2)sc1C(=O)N[C@H]1CCCNC1
How it was run: as §1

[9] = compound: NC(=O)c1cnc(N[C@@H]2CCCC[C@@H]2N)nc1Nc1cccc(-n2nccn2)c1
How it was run: as §1

[10] = compound: NC1(c2ccc(-c3nc4ccn5c(=O)[nH]nc5c4cc3-c3ccccc3)cc2)CCC1
How it was run: as §1

Measured: log2 fold change

OSBP2 (UniProt Q969R2)
inactive: [1] -0.053 | [2] -0.038 | [3] -0.089 | [4] -0.025 | [5] -0.002 | [6] -0.184 | [7] -0.053 | [8] 0.052 | [9] 0.075 | [10] 0.026

NCAPH2 (UniProt Q6IBW4)
inactive: [1] -0.029 | [2] 0 | [3] -0.011 | [4] -0.048 | [5] 0.066 | [6] 0.051 | [7] -0.014 | [8] 0.058 | [9] 0.004 | [10] 0.025

NDUFA4 (UniProt O00483)
inactive: [1] 0.062 | [2] 0.058 | [3] 0.043 | [4] 0.16 | [5] -0.007 | [6] 0.104 | [7] 0.031 | [8] -0.065 | [9] 0.08 | [10] 0.019

NUMB (UniProt P49757)
Sequence of UniProt P49757 (P49757 whole entry, looked up): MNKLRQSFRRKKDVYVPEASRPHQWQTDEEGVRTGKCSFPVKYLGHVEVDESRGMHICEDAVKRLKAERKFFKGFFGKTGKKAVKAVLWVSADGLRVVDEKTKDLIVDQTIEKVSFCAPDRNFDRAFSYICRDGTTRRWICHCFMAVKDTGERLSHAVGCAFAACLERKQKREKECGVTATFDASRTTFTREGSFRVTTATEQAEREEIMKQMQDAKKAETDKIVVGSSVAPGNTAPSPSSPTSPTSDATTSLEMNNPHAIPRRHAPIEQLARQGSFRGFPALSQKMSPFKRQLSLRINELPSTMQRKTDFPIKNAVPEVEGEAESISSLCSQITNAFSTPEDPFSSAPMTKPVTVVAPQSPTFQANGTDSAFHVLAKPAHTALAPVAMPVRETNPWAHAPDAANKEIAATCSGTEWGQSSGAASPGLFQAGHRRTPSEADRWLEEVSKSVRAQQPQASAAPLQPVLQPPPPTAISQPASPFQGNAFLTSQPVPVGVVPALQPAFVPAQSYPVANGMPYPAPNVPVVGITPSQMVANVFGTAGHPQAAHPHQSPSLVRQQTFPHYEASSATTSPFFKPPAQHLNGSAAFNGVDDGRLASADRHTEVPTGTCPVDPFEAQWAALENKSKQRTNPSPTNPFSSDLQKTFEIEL
inactive: [1] -0.03 | [2] -0.024 | [3] -0.072 | [4] -0.008 | [5] 0.001 | [6] -0.02 | [7] 0.001 | [8] -0.029 | [9] -0.026 | [10] 0.003

MYH11 isoform 2 (UniProt P35749)
inactive: [1] -0.072 | [2] -0.022 | [3] -0.043 | [4] -0.011 | [5] 0.014 | [6] 0.099 | [7] -0.045 | [8] -0.029 | [9] 0.013 | [10] -0.032

NCAPG (UniProt Q9BPX3)
inactive: [1] 0.01 | [2] 0.002 | [3] -0.062 | [4] 0 | [5] 0.007 | [6] -0.08 | [7] 0 | [8] 0.012 | [9] -0.004 | [10] -0.019

OTC (UniProt P00480)
inactive: [1] -0.105 | [2] -0.023 | [3] -0.347 | [4] -0.159 | [5] 0.106 | [6] -0.492 | [7] 0.054 | [8] -0.055 | [9] 0.071 | [10] -0.075

PANK2 (UniProt Q9BZ23)
Sequence of UniProt Q9BZ23 (Q9BZ23 whole entry, looked up): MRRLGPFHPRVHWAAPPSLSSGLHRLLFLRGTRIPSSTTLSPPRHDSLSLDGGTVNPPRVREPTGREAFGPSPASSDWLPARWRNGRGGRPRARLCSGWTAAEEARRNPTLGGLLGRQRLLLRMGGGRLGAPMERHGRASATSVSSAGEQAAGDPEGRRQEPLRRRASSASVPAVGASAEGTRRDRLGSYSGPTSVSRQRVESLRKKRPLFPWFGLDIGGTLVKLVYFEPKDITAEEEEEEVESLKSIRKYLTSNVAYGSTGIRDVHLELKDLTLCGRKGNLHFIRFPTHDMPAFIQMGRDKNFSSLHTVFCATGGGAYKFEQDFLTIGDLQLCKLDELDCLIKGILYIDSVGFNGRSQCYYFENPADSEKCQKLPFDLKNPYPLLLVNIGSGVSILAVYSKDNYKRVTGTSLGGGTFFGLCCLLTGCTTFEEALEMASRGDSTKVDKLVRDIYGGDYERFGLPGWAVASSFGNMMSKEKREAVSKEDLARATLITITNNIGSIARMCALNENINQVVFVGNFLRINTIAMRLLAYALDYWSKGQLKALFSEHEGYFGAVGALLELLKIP
inactive: [1] -0.068 | [2] -0.111 | [3] 0.135 | [4] 0.001 | [5] -0.032 | [6] 0.045 | [7] 0.126 | [8] -0.053 | [9] -0.005

MYD88 isoform 6 (UniProt Q99836)
inactive: [1] -0.003 | [2] 0.001 | [3] -0.021 | [4] -0.027 | [5] 0.024 | [6] -0.033 | [7] 0.004 | [8] 0 | [9] 0.03 | [10] 0.054

NIFK (UniProt Q9BYG3)
inactive: [1] 0.033 | [2] -0.003 | [3] -0.012 | [4] 0.035 | [5] -0.01 | [6] -0.042 | [7] 0.002 | [8] 0.037 | [9] -0.016 | [10] -0.038

NIPSNAP3A (UniProt Q9UFN0)
Sequence of UniProt Q9UFN0 (Q9UFN0 whole entry, looked up): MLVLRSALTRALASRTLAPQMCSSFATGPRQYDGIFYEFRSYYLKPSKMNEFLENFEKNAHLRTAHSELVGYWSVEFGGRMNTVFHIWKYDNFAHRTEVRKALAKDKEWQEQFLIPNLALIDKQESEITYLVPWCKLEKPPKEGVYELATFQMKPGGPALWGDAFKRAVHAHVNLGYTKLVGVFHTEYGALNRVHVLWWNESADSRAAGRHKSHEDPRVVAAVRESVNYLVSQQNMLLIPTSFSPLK
inactive: [1] 0.001 | [2] 0.016 | [3] 0.028 | [4] 0.008 | [5] -0.054 | [6] -0.053 | [7] 0.015 | [8] 0.007 | [9] -0.052 | [10] -0.025

NF1 (UniProt P21359)
inactive: [1] -0.021 | [2] 0.053 | [3] 0.007 | [4] -0.039 | [5] 0.024 | [6] -0.059 | [7] 0.018 | [8] 0.041 | [9] 0.016 | [10] -0.016

MYCBP (UniProt Q99417)
inactive: [1] -0.034 | [2] 0.041 | [3] 0.019 | [4] 0.055 | [5] -0.011 | [6] -0.058 | [7] -0.011 | [8] -0.038 | [9] -0.02 | [10] 0.029

NNT (UniProt Q13423)
inactive: [1] -0.017 | [2] 0.001 | [3] 0.003 | [4] 0.002 | [5] 0.002 | [6] 0.01 | [7] 0.009 | [8] -0.021 | [9] 0.002 | [10] 0.001

ORC5 (UniProt O43913)
Sequence of UniProt O43913 (O43913 whole entry, looked up): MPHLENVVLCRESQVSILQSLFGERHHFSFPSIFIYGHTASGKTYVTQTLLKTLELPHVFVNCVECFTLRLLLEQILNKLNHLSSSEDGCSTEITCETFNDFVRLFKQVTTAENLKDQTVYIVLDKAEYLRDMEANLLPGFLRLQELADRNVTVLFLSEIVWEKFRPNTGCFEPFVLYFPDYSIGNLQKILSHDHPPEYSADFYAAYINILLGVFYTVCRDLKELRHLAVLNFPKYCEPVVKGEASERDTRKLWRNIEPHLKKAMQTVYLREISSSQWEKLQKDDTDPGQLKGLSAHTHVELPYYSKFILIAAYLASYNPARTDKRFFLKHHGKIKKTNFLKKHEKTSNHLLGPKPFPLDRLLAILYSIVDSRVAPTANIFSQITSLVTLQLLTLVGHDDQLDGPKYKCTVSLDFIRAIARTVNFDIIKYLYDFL
inactive: [1] -0.043 | [2] -0.004 | [3] -0.047 | [4] 0.019 | [5] 0.098 | [6] -0.107 | [7] -0.004 | [8] 0.098 | [9] 0.047 | [10] -0.073

MTA1 (UniProt Q13330)
inactive: [1] 0.042 | [2] 0.01 | [3] -0.023 | [4] 0.033 | [5] 0.005 | [6] -0.089 | [7] -0.03 | [8] 0.052 | [9] -0.033 | [10] -0.004

NUP160 (UniProt Q12769)
inactive: [1] 0.014 | [2] -0.025 | [3] -0.092 | [4] -0.032 | [5] 0.021 | [6] -0.032 | [7] -0.031 | [8] 0.009 | [9] 0.002 | [10] -0.018

MRPL53 (UniProt Q96EL3)
inactive: [1] -0.04 | [2] 0.026 | [3] -0.018 | [4] 0.015 | [5] 0.06 | [6] 0.02 | [7] -0.034 | [8] -0.041 | [9] -0.006 | [10] 0.031

MYO1D (UniProt O94832)
inactive: [1] 0.002 | [2] -0.01 | [3] -0.036 | [4] -0.006 | [5] 0.016 | [6] -0.031 | [7] -0.004 | [8] 0.05 | [9] 0 | [10] -0.042

NCK1 (UniProt P16333)
inactive: [1] -0.071 | [2] 0.015 | [3] -0.005 | [4] -0.037 | [5] -0.015 | [6] -0.053 | [7] 0.018 | [8] 0.029 | [9] 0.001 | [10] 0.008

NUMBL (UniProt Q9Y6R0)
active: [8] -0.415
inactive: [1] 0.038 | [2] -0.013 | [3] -0.041 | [4] -0.12 | [5] 0.219 | [6] 0.04 | [7] -0.06 | [9] -0.055 | [10] -0.046

NCOR2 (UniProt C9J0Q5)
inactive: [1] 0.09 | [2] -0.034 | [3] -0.082 | [4] 0.043 | [5] -0.015 | [6] -0.034 | [7] -0.045 | [8] 0.047 | [9] 0.025 | [10] 0.022

NFATC2IP (UniProt Q8NCF5)
inactive: [1] 0.027 | [2] -0.015 | [3] 0.071 | [4] -0.055 | [5] 0.005 | [6] 0.019 | [7] 0.061 | [8] 0 | [9] -0.015 | [10] 0.03

NNMT (UniProt P40261)
inactive: [1] -0.044 | [2] -0.01 | [3] 0.058 | [4] 0.03 | [5] 0.003 | [6] -0.145 | [7] -0.008 | [8] 0.004 | [9] 0.035 | [10] -0.033

NCOR1 (UniProt O75376)
Sequence of UniProt O75376 (O75376 whole entry, looked up): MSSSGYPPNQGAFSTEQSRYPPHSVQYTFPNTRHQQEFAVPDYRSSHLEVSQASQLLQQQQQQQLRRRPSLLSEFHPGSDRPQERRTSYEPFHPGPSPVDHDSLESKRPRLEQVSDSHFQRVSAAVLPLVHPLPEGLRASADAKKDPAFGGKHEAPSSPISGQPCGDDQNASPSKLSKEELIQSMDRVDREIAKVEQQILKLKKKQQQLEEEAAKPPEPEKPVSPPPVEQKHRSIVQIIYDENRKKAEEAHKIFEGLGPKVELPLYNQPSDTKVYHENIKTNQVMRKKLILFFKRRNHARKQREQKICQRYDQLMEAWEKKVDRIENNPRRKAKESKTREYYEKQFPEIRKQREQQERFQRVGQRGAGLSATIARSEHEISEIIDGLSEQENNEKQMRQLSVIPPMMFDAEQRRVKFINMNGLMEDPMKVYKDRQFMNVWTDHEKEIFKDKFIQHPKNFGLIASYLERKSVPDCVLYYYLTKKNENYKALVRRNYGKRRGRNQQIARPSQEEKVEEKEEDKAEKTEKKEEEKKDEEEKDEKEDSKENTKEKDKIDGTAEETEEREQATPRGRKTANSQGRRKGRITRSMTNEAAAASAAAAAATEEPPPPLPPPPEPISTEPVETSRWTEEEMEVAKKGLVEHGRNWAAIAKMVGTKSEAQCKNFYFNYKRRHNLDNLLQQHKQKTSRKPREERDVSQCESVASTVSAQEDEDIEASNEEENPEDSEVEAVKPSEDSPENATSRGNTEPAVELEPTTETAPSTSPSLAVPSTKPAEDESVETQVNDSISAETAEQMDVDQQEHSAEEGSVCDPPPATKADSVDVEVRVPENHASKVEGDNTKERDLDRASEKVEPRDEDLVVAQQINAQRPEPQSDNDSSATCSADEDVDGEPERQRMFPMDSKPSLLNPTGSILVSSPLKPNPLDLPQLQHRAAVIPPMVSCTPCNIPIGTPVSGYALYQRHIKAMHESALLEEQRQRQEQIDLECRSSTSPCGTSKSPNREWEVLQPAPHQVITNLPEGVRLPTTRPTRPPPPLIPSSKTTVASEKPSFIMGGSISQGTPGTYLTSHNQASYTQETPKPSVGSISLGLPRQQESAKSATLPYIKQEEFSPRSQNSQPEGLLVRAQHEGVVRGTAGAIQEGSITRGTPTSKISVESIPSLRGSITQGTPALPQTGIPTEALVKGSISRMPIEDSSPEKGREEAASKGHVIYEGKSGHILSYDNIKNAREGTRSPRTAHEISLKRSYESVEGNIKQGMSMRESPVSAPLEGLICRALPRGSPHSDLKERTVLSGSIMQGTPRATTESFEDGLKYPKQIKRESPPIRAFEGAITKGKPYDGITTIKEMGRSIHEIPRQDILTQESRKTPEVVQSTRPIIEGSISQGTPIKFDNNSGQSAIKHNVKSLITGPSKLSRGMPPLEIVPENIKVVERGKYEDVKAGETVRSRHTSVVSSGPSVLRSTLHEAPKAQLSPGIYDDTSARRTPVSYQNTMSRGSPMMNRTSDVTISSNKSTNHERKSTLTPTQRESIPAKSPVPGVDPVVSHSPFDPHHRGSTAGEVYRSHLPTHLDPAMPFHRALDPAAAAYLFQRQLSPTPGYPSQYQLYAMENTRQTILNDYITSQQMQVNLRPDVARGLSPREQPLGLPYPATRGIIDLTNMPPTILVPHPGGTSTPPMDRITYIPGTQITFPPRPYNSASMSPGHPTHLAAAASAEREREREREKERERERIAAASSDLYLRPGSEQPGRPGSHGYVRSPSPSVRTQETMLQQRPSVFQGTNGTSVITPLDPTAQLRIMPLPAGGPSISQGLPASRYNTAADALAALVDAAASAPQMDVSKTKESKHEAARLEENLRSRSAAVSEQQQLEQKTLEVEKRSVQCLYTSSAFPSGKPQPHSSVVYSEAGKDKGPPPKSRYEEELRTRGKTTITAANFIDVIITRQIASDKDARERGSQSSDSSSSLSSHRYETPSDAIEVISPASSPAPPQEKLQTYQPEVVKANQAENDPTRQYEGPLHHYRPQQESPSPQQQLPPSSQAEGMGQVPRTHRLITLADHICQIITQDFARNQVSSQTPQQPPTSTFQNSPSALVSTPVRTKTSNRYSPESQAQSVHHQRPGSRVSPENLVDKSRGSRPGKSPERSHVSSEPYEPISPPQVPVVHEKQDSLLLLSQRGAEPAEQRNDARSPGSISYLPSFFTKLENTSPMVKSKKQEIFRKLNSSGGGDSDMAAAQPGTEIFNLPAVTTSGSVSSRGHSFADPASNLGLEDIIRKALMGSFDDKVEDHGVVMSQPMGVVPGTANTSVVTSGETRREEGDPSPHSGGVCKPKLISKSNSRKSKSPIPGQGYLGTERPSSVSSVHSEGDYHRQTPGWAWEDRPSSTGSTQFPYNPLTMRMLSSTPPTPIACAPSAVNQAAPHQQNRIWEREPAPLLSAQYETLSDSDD
inactive: [1] 0.006 | [2] 0.012 | [3] -0.031 | [4] -0.019 | [5] 0.008 | [6] -0.064 | [7] -0.046 | [8] 0.021 | [9] 0.029 | [10] 0.003

NOA1 (UniProt Q8NC60)
inactive: [1] -0.041 | [2] -0.012 | [3] -0.05 | [4] -0.011 | [5] -0.036 | [6] -0.089 | [7] -0.027 | [8] 0.059 | [9] 0.04 | [10] -0.001

ORC3 isoform 2 (UniProt Q9UBD5)
Sequence of UniProt Q9UBD5 (Q9UBD5 whole entry, looked up): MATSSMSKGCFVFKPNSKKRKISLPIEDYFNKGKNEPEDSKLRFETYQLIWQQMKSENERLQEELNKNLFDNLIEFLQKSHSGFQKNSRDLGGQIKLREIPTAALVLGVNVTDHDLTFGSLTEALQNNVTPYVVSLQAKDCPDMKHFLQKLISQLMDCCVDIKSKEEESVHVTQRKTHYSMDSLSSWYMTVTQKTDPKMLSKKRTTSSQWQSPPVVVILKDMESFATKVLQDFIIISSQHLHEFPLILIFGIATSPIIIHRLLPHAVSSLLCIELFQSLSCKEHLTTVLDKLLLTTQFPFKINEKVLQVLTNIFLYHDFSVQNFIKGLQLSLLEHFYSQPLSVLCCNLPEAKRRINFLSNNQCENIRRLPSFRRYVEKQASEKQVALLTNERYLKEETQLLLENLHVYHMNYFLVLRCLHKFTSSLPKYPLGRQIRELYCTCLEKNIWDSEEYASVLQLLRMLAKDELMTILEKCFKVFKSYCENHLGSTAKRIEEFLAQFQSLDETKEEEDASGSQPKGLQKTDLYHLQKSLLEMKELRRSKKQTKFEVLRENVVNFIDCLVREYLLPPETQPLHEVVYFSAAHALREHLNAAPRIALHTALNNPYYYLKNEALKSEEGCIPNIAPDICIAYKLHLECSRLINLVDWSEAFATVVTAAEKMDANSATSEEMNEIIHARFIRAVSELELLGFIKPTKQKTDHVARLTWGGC
inactive: [1] -0.014 | [2] 0 | [3] -0.084 | [4] -0.014 | [5] -0.012 | [6] -0.038 | [7] -0.014 | [8] 0.099 | [9] 0.027 | [10] -0.079

MVB12A (UniProt Q96EY5)
inactive: [1] -0.025 | [2] -0.05 | [3] 0.006 | [4] 0.008 | [5] 0.04 | [6] 0.033 | [7] 0.032 | [8] 0.022 | [9] -0.009 | [10] 0.036

NFATC4 isoform 2 (UniProt Q14934)
inactive: [1] -0.046 | [2] -0.018 | [3] 0.055 | [4] 0.04 | [5] -0.041 | [6] -0.07 | [7] -0.066 | [8] 0.01 | [9] -0.017

NPLOC4 isoform 2 (UniProt Q8TAT6)
inactive: [1] -0.005 | [2] 0.007 | [3] 0.019 | [4] 0.007 | [5] 0.004 | [6] -0.037 | [7] 0 | [8] -0.006 | [9] 0.018 | [10] -0.023
